Test results taken from ChEMBL document CHEMBL1961873, “Compounds: GSK PKIS; Assays: Nanosyn kinase panel” (2012).

Assays:
[1] = target: T1, Inhibitor of nuclear factor kappa-B kinase subunit epsilon (Homo sapiens) (UniProt Q14164); settings: at 1 µM;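 further: reported values are averaged percent inhibition figures against human IKKε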
T1 sequence (whole entry): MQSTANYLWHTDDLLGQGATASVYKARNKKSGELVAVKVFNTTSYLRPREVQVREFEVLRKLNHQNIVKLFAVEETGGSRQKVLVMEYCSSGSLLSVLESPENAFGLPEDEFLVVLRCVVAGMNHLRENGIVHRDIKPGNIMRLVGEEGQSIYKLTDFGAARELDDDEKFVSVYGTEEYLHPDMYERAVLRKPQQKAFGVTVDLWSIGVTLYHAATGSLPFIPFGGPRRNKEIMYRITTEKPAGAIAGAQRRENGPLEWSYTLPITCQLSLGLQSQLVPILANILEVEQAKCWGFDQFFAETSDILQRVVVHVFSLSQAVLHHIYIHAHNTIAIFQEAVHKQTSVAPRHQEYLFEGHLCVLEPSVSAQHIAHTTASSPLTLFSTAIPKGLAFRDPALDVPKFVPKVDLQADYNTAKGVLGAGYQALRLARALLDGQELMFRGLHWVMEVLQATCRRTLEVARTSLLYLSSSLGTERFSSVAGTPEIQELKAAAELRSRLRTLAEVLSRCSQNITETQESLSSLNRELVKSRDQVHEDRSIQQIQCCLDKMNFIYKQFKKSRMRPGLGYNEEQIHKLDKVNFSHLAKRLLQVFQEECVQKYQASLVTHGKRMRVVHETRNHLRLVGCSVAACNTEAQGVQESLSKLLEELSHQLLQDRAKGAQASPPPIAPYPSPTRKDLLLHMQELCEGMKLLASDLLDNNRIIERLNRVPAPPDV

[2] = target: T2, Serine/threonine-protein kinase Nek1 (Homo sapiens) (UniProt Q96PY6); settings: at 0.1 µM
T2 sequence (whole entry): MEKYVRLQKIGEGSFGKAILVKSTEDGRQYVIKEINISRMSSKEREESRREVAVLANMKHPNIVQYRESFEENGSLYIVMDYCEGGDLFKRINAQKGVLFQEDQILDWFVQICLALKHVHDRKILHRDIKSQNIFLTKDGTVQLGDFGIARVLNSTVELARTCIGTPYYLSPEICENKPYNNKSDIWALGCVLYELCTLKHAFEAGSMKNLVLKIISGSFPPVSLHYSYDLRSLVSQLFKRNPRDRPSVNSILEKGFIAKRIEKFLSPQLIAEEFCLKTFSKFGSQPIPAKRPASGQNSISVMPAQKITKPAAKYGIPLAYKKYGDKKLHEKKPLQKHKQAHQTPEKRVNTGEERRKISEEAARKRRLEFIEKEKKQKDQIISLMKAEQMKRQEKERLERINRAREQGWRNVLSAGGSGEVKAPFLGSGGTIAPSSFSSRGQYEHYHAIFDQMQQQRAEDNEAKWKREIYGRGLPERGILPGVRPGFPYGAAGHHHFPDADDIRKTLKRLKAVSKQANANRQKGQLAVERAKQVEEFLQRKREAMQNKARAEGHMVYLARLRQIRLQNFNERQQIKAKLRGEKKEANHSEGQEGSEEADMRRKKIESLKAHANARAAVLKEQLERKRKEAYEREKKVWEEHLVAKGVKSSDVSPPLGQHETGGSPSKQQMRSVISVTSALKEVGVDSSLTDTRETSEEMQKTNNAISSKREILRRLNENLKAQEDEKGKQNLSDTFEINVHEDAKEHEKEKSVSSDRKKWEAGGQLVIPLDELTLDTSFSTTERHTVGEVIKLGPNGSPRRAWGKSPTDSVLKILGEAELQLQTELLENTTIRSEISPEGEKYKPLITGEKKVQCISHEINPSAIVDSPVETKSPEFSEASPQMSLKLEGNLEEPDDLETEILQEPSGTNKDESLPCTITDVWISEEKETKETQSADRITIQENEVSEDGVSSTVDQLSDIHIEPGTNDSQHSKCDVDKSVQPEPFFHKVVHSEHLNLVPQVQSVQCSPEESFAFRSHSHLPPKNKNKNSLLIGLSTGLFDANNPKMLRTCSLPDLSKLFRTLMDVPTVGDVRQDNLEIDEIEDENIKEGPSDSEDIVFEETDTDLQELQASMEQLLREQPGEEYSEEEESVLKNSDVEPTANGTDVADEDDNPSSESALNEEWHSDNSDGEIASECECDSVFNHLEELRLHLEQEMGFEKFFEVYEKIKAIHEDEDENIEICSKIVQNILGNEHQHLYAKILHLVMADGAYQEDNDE

[3] = target: T2, Serine/threonine-protein kinase Nek1 (Homo sapiens); settings: at 1 µM
[4] = target: T3, Serine/threonine-protein kinase Nek2 (Homo sapiens) (UniProt P51955); settings: at 0.1 µM
T3 sequence (whole entry): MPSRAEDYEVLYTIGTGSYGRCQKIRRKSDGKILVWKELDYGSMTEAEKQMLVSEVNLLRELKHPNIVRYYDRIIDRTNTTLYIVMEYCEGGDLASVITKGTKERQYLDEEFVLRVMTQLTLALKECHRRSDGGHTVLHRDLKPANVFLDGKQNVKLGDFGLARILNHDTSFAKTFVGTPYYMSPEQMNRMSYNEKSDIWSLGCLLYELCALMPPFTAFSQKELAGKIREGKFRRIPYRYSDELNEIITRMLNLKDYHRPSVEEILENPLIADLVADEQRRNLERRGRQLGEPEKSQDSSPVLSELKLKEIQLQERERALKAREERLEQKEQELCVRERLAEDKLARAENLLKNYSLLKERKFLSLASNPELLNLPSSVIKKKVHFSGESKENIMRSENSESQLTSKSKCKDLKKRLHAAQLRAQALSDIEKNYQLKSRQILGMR

[5] = target: T3, Serine/threonine-protein kinase Nek2 (Homo sapiens); settings: at 1 µM
[6] = target: Serine/threonine-protein kinase Nek6 (Homo sapiens) (UniProt Q9HC98); settings: at 0.1 µM
[7] = target: Serine/threonine-protein kinase Nek6 (Homo sapiens) (UniProt Q9HC98); settings: at 1 µM
[8] = target: Serine/threonine-protein kinase Nek7 (Homo sapiens) (UniProt Q8TDX7); settings: at 0.1 µM
[9] = target: Serine/threonine-protein kinase Nek7 (Homo sapiens) (UniProt Q8TDX7); settings: at 1 µM
[10] = target: T4, Serine/threonine-protein kinase Nek9 (Homo sapiens) (UniProt Q8TD19); settings: at 0.1 µM
T4 sequence (whole entry): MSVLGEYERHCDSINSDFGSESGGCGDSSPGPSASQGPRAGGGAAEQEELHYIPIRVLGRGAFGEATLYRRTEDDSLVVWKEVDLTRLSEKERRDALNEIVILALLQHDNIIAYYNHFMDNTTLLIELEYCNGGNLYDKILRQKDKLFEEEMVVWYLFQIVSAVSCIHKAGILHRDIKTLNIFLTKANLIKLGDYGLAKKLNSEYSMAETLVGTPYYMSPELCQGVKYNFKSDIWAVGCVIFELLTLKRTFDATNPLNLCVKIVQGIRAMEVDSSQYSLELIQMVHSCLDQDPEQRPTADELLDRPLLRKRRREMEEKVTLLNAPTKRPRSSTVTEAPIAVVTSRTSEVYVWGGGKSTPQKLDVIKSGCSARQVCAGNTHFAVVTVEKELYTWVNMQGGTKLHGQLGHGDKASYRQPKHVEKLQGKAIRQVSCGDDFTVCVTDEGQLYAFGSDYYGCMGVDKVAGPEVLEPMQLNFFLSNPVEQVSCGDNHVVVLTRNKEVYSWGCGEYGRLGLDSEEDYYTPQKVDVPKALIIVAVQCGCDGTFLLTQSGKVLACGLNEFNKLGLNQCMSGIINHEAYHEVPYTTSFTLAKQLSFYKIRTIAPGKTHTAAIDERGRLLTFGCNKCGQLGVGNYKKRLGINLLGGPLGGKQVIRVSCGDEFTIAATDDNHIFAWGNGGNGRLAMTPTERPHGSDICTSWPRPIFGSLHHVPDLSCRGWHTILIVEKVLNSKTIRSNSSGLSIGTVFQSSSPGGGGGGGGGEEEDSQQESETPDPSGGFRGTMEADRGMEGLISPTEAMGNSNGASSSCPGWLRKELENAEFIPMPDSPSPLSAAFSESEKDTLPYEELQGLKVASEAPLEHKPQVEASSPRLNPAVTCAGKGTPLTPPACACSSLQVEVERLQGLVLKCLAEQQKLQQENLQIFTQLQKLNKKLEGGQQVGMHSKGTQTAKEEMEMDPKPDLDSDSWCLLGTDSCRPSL

[11] = target: T4, Serine/threonine-protein kinase Nek9 (Homo sapiens); settings: at 1 µM
[12] = target: Serine/threonine-protein kinase PLK1 (Homo sapiens) (UniProt P53350); settings: at 0.1 µM
[13] = target: Serine/threonine-protein kinase PLK1 (Homo sapiens) (UniProt P53350); settings: at 1 µM
[14] = target: T5, Dual specificity protein kinase TTK (Homo sapiens) (UniProt P33981); settings: at 0.1 µM
T5 sequence (whole entry): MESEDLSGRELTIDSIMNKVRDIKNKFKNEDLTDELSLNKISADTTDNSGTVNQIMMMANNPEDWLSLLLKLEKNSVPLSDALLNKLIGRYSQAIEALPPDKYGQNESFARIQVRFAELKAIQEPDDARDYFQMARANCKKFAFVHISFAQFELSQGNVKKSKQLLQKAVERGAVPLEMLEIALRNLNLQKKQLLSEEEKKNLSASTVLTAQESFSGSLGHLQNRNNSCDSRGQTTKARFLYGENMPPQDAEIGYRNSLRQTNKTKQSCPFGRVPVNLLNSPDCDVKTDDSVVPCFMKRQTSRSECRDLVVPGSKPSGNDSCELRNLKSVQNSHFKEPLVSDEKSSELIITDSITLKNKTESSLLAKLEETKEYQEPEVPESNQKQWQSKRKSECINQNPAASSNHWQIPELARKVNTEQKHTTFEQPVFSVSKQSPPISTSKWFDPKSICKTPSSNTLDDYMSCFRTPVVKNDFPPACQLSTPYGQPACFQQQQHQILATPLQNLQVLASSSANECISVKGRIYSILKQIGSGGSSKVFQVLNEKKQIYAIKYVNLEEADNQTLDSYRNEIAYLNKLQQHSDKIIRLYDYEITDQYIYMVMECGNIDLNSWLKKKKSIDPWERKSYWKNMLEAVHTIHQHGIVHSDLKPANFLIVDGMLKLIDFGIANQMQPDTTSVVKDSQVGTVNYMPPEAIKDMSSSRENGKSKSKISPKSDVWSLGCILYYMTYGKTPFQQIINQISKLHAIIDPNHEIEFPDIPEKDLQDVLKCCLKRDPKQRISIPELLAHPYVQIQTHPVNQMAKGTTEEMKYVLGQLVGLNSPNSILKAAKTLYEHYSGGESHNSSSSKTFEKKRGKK

[15] = test system: T6, Receptor-type tyrosine-protein kinase FLT3 (Homo sapiens), P36888 [D835Y]; settings: at 1 µM
T6 sequence (whole entry): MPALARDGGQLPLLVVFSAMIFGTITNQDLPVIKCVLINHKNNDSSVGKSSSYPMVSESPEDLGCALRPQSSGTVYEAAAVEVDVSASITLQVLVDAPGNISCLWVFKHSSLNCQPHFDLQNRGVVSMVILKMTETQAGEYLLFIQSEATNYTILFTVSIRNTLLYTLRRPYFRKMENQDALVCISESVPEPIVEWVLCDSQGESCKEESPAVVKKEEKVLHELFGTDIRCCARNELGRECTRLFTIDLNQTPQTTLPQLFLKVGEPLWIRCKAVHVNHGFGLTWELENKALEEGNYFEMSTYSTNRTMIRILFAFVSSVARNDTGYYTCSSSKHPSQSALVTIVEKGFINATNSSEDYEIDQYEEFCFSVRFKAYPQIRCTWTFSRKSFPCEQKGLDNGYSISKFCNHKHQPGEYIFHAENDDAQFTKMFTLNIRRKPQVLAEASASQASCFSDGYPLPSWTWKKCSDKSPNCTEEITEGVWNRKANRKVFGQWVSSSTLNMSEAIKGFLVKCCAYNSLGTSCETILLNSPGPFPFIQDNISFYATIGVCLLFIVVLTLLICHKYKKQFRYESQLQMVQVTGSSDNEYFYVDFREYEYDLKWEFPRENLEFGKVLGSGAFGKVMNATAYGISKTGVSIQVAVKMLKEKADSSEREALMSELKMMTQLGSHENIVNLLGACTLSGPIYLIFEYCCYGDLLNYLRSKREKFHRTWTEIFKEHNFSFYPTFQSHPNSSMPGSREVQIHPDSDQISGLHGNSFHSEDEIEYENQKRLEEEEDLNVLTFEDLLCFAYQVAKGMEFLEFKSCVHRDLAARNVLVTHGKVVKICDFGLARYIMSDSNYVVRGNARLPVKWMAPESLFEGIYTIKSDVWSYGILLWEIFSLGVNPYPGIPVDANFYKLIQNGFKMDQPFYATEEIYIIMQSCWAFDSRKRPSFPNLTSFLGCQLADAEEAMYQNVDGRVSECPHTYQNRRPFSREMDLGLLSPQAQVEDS

[16] = target: Vascular endothelial growth factor receptor 3 (Homo sapiens) (UniProt P35916); settings: at 0.1 µM
[17] = target: Vascular endothelial growth factor receptor 3 (Homo sapiens) (UniProt P35916); settings: at 1 µM
[18] = target: Macrophage colony-stimulating factor 1 receptor (Homo sapiens) (UniProt P07333); settings: at 0.1 µM
[19] = target: Macrophage colony-stimulating factor 1 receptor (Homo sapiens) (UniProt P07333); settings: at 1 µM
[20] = target: Tyrosine-protein kinase Fyn (Homo sapiens) (UniProt P06241); settings: at 0.1 µM
Sequence of Tyrosine-protein kinase Fyn (Homo sapiens) (P06241 2-537 limits assumed): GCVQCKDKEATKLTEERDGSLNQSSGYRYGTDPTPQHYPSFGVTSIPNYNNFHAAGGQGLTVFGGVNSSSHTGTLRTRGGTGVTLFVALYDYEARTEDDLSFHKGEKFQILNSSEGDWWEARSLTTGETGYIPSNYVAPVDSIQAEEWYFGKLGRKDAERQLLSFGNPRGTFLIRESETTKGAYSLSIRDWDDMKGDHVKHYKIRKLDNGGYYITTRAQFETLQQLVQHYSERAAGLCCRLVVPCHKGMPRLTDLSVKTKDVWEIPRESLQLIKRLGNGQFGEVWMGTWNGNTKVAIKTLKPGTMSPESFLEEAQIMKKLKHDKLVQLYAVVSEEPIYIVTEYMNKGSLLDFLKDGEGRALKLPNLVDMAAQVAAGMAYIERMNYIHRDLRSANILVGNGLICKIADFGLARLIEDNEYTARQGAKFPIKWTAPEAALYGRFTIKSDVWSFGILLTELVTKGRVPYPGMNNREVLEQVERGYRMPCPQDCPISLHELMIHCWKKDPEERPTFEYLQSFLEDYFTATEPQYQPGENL

Sequence of Vascular endothelial growth factor receptor 3 (Homo sapiens) (P35916 whole entry): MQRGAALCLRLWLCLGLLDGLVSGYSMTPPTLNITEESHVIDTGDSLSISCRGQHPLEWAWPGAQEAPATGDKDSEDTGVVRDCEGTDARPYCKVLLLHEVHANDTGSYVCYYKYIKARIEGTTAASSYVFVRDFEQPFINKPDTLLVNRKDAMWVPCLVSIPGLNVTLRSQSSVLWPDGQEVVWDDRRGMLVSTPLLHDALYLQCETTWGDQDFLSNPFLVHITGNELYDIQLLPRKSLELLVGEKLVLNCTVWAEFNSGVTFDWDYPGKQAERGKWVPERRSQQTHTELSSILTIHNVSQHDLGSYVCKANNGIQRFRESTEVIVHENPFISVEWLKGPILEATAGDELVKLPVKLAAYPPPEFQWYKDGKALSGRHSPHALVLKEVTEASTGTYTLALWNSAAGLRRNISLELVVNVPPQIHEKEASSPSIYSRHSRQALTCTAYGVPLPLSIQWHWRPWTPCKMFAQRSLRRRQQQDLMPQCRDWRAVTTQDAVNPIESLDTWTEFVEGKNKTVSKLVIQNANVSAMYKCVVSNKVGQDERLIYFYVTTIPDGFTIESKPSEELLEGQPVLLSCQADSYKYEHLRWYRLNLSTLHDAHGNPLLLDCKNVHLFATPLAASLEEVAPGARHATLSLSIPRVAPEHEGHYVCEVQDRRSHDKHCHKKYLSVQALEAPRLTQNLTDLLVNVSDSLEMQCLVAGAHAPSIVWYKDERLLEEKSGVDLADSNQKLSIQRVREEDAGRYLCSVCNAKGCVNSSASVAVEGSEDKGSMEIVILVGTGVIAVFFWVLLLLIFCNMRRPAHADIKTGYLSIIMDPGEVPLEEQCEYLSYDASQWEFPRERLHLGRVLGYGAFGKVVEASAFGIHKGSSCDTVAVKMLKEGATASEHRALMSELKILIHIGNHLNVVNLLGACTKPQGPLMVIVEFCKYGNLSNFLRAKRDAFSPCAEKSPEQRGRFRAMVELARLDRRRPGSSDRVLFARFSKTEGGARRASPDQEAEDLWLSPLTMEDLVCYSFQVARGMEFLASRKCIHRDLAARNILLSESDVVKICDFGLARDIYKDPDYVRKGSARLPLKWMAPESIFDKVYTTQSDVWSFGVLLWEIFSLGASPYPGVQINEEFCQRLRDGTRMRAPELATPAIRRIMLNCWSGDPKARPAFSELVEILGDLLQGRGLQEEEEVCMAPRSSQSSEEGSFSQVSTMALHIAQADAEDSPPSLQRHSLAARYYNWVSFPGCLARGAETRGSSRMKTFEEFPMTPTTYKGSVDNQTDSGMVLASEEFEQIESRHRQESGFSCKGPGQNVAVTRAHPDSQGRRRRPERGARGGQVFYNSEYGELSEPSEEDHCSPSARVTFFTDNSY
Sequence of Serine/threonine-protein kinase PLK1 (Homo sapiens) (P53350 whole entry): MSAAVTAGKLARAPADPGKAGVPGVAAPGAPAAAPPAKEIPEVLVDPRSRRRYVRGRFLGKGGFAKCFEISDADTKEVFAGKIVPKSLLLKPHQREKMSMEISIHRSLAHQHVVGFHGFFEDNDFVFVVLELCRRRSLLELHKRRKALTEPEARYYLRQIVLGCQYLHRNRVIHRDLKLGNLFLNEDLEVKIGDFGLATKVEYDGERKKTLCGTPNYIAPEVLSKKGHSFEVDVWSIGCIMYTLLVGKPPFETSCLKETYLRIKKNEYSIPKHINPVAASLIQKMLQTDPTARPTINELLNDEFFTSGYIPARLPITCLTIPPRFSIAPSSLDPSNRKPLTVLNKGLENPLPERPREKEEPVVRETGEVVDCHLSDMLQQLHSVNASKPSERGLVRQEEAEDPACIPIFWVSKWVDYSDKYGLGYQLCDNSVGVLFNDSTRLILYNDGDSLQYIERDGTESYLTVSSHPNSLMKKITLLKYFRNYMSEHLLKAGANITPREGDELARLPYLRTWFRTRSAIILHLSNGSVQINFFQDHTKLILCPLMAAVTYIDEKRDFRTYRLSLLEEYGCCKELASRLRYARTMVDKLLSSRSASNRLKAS
Sequence of Macrophage colony-stimulating factor 1 receptor (Homo sapiens) (P07333 whole entry): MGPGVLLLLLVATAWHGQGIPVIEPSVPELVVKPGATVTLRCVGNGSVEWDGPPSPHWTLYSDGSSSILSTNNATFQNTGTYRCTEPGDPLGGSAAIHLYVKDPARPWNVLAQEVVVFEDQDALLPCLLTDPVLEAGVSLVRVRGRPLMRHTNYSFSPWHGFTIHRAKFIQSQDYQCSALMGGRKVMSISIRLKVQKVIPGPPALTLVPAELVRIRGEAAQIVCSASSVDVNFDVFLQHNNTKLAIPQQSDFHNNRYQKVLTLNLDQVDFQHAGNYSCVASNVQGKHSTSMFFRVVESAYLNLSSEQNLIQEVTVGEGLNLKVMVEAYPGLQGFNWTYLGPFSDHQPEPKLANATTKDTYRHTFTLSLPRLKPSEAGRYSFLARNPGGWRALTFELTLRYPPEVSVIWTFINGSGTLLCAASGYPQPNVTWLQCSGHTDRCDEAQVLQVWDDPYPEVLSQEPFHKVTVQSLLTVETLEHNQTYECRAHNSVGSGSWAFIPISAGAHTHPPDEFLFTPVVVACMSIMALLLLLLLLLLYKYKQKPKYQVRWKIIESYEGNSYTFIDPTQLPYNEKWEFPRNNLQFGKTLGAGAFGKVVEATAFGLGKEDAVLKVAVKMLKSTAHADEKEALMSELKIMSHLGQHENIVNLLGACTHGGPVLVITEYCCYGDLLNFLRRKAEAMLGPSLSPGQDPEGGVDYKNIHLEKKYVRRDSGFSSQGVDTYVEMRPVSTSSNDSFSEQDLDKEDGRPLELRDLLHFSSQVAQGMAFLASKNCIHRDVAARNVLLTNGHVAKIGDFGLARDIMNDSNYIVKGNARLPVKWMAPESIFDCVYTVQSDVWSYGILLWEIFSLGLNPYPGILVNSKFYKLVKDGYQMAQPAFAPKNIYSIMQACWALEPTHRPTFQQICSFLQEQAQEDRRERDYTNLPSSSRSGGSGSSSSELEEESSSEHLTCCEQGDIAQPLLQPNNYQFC
Sequence of Serine/threonine-protein kinase Nek6 (Homo sapiens) (Q9HC98 whole entry): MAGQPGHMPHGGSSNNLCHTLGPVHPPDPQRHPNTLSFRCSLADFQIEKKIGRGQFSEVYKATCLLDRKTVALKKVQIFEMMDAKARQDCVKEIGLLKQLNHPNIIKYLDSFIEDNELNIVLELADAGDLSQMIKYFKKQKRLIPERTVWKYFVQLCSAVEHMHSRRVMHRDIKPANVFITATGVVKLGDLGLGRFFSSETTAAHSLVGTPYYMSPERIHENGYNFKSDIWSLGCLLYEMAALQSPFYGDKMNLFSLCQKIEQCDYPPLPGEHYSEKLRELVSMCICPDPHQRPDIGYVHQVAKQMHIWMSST
Sequence of Serine/threonine-protein kinase Nek7 (Homo sapiens) (Q8TDX7 whole entry, looked up): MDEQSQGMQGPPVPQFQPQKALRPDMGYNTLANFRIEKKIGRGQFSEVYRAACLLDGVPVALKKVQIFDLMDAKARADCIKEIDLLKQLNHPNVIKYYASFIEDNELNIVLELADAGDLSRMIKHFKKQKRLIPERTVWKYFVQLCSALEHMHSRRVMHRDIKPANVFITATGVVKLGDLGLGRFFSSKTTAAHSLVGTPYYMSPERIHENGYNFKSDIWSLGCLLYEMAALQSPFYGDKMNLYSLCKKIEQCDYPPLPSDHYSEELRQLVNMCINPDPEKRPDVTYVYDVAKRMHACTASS

SMILES	inhibition [1] [%]	inhibition [2] [%]	inhibition [3] [%]	inhibition [4] [%]	inhibition [5] [%]	inhibition [6] [%]	inhibition [7] [%]	inhibition [8] [%]	inhibition [9] [%]	inhibition [10] [%]	inhibition [11] [%]	inhibition [12] [%]	inhibition [13] [%]	inhibition [14] [%]	inhibition [15] [%]	inhibition [16] [%]	inhibition [17] [%]	inhibition [18] [%]	inhibition [19] [%]	inhibition [20] [%]
N#Cc1c(NC(=O)c2ccc(F)cc2)sc2c1CCCC2	3.72	9.69	3.09	2.18	1.31	2.27	2.25	2.7	2.46	3.12	0.67	4.32	2.6	4.36	2.85	0.08	-0.81	0.56	-0.85	-0.49
COc1ccc(-c2nn3ncccc3c2-c2ccnc(Nc3ccc4c(c3)OCCO4)n2)cc1	-0.27	0.11	2.9	-0.55	3.9	-0.41	0.26	2.18	1.38	6.4	8.39	2.68	2.45	4.08	0.07	8.62	56.4	19.6	66.8	5.65
COc1ccc2[nH]c3c4[nH]c5ccc(OC)cc5c4c4c(c3c2c1)C(=O)NC4=O	36.3	0.76	1.99	4.36	5.74	5.36	5.14	3.71	5.28	2.96	2.1	3.01	9.29	15.5	92.7	18.5	63.5	12.9	50.9	3.62
COC(=O)Nc1nc2ccc(Oc3ccc(NC(=O)Nc4cccc(Cl)c4)cc3)cc2[nH]1	1.25	0.97	0.11	0.46	0.04	2.21	-0.77	1.46	1.97	5.35	2.84	-0.55	0.69	2.99	1.8	4.07	9.34	16.5	45.2	0.86
